The text below walks through data of PubChem BioAssay (NCI).

Common to all, as to assay: NCI-60 one-dose screen, 48 h (100 = growth as untreated, 0 = no growth, -100 = all killed)
Experiment [1] deals with NCI-H23 lung. To be noted: 10 µM unless noted.
The test system of experiment [2] is NCI-H226 lung. Particulars: 10 µM unless noted.
In experiment [3] the test system is NCI-H322M lung. Particulars: 10 µM unless noted.
The subject of experiment [4] is HOP-62 NSCLC. To be noted: 10 µM unless noted.
Experiment [5] concerns NCI-H460 lung. Particulars: 10 µM unless noted.
In experiment [6] the test system is HOP-92 NSCLC. Particulars: 10 µM unless noted.
Experiment [7] relates to NCI-H522 lung. Particulars: 10 µM unless noted.
Experiment [8] concerns A549/ATCC NSCLC. To be noted: 10 µM unless noted.
The test system of experiment [9] is 786-0 renal. To be noted: 10 µM unless noted.
Experiment [10] relates to COLO 205 colon. Particulars: 10 µM unless noted.
Experiment [11] relates to DU-145 prostate. Particulars: 10 µM unless noted.
In experiment [12] the test system is K-562 leukemia. Particulars: 10 µM unless noted.
The subject of experiment [13] is MALME-3M melanoma. Particulars: 10 µM unless noted.
Experiment [14] has as its system MDA-MB-231 breast. Particulars: 10 µM unless noted.
For experiment [15], the system named is RXF 393 renal. Particulars: 10 µM unless noted.
The subject of experiment [16] is SF-268 CNS. Particulars: 10 µM unless noted.
Experiment [17] deals with SF-295 CNS. Particulars: 10 µM unless noted.
Experiment [18] concerns SF-539 CNS. To be noted: 10 µM unless noted.
For experiment [19], the system named is UACC-257 melanoma. Particulars: 10 µM.
In experiment [20] the test system is M14 melanoma. Particulars: 10 µM unless noted.

This is part of a sample that, as a whole, favours compounds with a hit. Of some 83,000 tested, about 20% had one in any assay.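 48-hour exposure, single concentration, 96-well plates; percent growth endpoint where 0 means no net growth. Active: below 10.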 Unmarked numbers belong to inactive results. Calls of active or inactive are those of the source.

On to `O=C(Nc1ccc(-c2nc(-c3cccc(O)c3)c(-c3ccnc(Br)c3)[nH]2)cc1)c1ccccc1`, for which the growth is 10.5% in experiment [1]; 51.4% in experiment [2]; 37.3% in [3]; 2.99% (active) in experiment [4]; 11.1% in experiment [5]; 6.58% (active) in [6]. Besides, the growth in experiment [7] is 11.3%; in experiment [8], 25.9%; in experiment [9], -10.2% (active); in experiment [10] it was 21%; in experiment [11], 35.5%; in experiment [12], 1.18% (active). In addition, the growth in [13] is 16.9%; in [14] it was 30.2%; in experiment [15], -37.1% (active); in [16], 29.2%; in experiment [17], -56.4% (active); in [18], 16.6%. The growth is 45.8% in experiment [19] and 22.6% in [20].
With `COc1ccc(CN2C(=O)/C(=C/c3nc(CO)cs3)SC2=S)cc1`, the growth is 92.6% in experiment [1]; 101% in [2]; 97.5% in [3]; 104% in experiment [4]; 100% in experiment [5]; 63.4% in [6]. The growth in experiment [7] was 35.6%; in experiment [8], 95.7%; in experiment [9], 51.2%; in experiment [10] it was 118%; in experiment [11], 96.5%; in experiment [12], 52.6%. In addition, the growth in experiment [13] was 93.2%; in experiment [14] it was 79.5%; in experiment [15], 95.3%; in experiment [16], 98.8%; in [17], 106%; in experiment [18] it was 70.1%. The growth in experiment [19] is 93.6%; in experiment [20], 86.4%.
For the compound `COc1ccc(-c2nc(SCCC(C)C)nc(N/N=C\c3ccc(O)cc3)c2C#N)cc1`, the growth is 36.3% in experiment [1]; 97.3% in experiment [2]; 82.7% in experiment [3]; 61.9% in [4]; 10.9% in [5]; 67.7% in [6]. Also, the growth in [7] was 87.7%; in [8], 60.2%; in experiment [9] it was 34%; in experiment [10], 106%; in experiment [11] it was 59.7%; in experiment [12], 42.2%. The growth in experiment [13] is 79.3%; in [14], 54.2%; in [15] it was 78%; in experiment [16], 55.7%; in [17] it was 91.6%; in experiment [18] it was 35.1%. Moreover, the growth in experiment [19] was 111%; in [20], 76.6%.
Consider `O=C1[C@H]2Cc3c([nH]c4ccccc34)[C@@H](c3c(Cl)cccc3Cl)N2C(=O)CN1C1CCN(Cc2ccccc2)CC1`, for which the growth in experiment [1] was 104%; in experiment [2], 103%; in experiment [3], 101%; in experiment [4], 90.7%; in experiment [5], 8% (active); in [6], 83.8%. Also, the growth in [7] was 38.2%; in experiment [8] it was 94.2%; in [9], -58.2% (active); in experiment [10], 101%; in experiment [11], 39.2%; in experiment [12], 5.96% (active). Moreover, the growth in experiment [13] was 61.4%; in experiment [14], 89.3%; in [15], 81.6%; in [16], 73.8%; in experiment [17], 106%; in [18], 93.5%. For the same compound, the growth in experiment [19] is 105%; in [20], 78.1%.
Turning to `CCOC(=O)c1c(NC(=O)c2ccc(F)cc2F)sc2c1CCC(=O)C2`, the growth in experiment [1] was 103%; in [2] it was 107%; in [3], 102%; in [4] it was 104%; in [5], 102%; in experiment [6] it was 107%. Also, the growth was 51.6% in [7]; 92.8% in experiment [8]; 100% in experiment [9]; 109% in experiment [10]; 94.9% in experiment [11]; 86.7% in [12]. The growth in [13] is 118%; in [14], 97.2%; in experiment [15], 117%; in experiment [16], 91.9%; in experiment [17], 95.1%; in [18], 79.3%. In addition, the values for the growth in experiment [19] and in [20] were 102% and 111%, respectively.
In the case of `N/C(=N\OC(=O)CSc1nc2ccccc2s1)c1ccc2ccccc2c1`, the growth in [1] was 95.3%; in [2] it was 99.6%; in experiment [3], 101%; in experiment [4] it was 92%; in experiment [5] it was 108%; in experiment [6] it was 95.9%. The growth was 91.2% in experiment [7]; 102% in experiment [8]; 103% in [9]; 107% in [10]; 103% in [11]; 102% in experiment [12]. Also, the growth in experiment [13] was 105%; in experiment [14] it was 89.5%; in experiment [15], 119%; in experiment [16], 98.2%; in experiment [17], 103%; in experiment [18], 95.2%. Besides, the growth in experiment [19] was 105%; in experiment [20], 98.6%.
As for `CC1COc2c(N3CCN(C)CC3)c(F)cc3c(=O)c(C(=O)N/N=C/c4cc[nH]c4)cn1c23` (stereo not given), the growth in experiment [1] is 41.1%; in experiment [2] it was 50%; in experiment [3], 65.7%; in experiment [4], 38%; in [5], 0.46% (active); in [6], 28%. Besides, the growth in experiment [7] is 13.8%; in [8], -5.87% (active); in experiment [9] it was 1.52% (active); in experiment [10] it was 54.4%; in [11], 42%; in experiment [12], -27.8% (active). Further, the growth in experiment [13] is -3.02% (active); in experiment [14], 44.4%; in experiment [15], 16%; in [16], 59.1%; in experiment [17], 70.3%; in experiment [18], 38.5%. Moreover, the growth is -74.5% (active) in experiment [19] and -79.8% (active) in experiment [20].
